Paper PMC6792352, “Limited Chemical Structural Diversity Found to Modulate Thyroid Hormone Receptor in the Tox21 Chemical Library” (Environmental Health Perspectives, 2019)
Counter-ions that a name gives are not always drawn.

These compounds were tested on thyroid hormone receptor (endogenous TRα and TRβ). Details: read-out: Average AC50 (uM) GH3-TRE-Antag, antagonist mode, 1 nM T3, no GH3 cytotoxicity hit.
Parameters: species or system GH3-TRE-Luc (rat pituitary); GH3-TRE-Luc luciferase reporter, antagonist mode against 1 nM T3, loss of signal, qHTS
CCC(=O)NCC[C@@H]1CCc2ccc3c(c21)CCO3 [Ramelteon] was tested, and the AC50 was 39.2 µM. Compound CC(C)OC(=S)S [Proxan-sodium] has an AC50 greater than 90 µM. C[C@H]1O[C@@H](O[C@H]2[C@@H](O)C[C@H](O[C@H]3[C@@H](O)C[C@H](O[C@H]4CC[C@@]5(C)[C@H](CC[C@@H]6[C@@H]5C[C@@H](O)[C@]5(C)[C@@H](C7=CC(=O)OC7)CC[C@]65O)C4)O[C@@H]3C)O[C@@H]2C)C[C@H](O)[C@@H]1O [Digoxin] was tested, and the AC50 was greater than 50 µM. For O=C(O)c1snc(Cl)c1Cl [3,4-Dichloro-5-isothiazolecarboxylic acid], the AC50 was 51.4 µM. COC(=O)c1cc(Oc2ccc(Cl)cc2Cl)ccc1[N+](=O)[O-] [Bifenox] showed an AC50 of 74 µM. C=CC[C@]1(O)CC[C@H]2[C@@H]3CCC4=CC(=O)CCC4=C3C=C[C@@]21C [Altrenogest] was tested, and the AC50 was 11.8 µM. C(CCOCC1CO1)COCC1CO1 (stereo not shown) [1,4-Butanediol diglycidyl ether] was tested, and the AC50 was 37.9 µM. CC(C)[C@@H](C)/C=C/[C@@H](C)[C@H]1CC[C@H]2/C(=C/C=C3\C[C@@H](O)CC[C@@H]3C)CCC[C@]12C [Dihydrotachysterol] gave an AC50 of 26.8 µM. C=CCNC1=C2C[C@@H](C)C[C@H](OC)[C@H](O)[C@@H](C)/C=C(\C)[C@H](OC(N)=O)[C@@H](OC)/C=C\C=C(/C)C(=O)NC(=CC1=O)C2=O [Tanespimycin] showed an AC50 of 0.306 µM. Compound CC1(C)NC(=O)N(c2ccc([N+](=O)[O-])c(C(F)(F)F)c2)C1=O [Nilutamide] has an AC50 of 38.5 µM. CCCC1O[C@@H]2C[C@H]3[C@@H]4CCC5=CC(=O)C=C[C@]5(C)[C@H]4[C@@H](O)C[C@]3(C)[C@]2(C(=O)CO)O1 (stereo partly shown) [Budesonide] showed an AC50 greater than 50 µM. In the case of C#C[C@]1(O)CC[C@H]2[C@@H]3CCC4=CC(=O)CCC4=C3C=C[C@@]21CC [Gestrinone], the AC50 is reported as 24.3 µM. Compound C[C@@H]1C[C@H]2[C@@H]3CCC4=CC(=O)C=C[C@]4(C)[C@@]3(Cl)[C@@H](O)C[C@]2(C)[C@@]1(OC(=O)c1ccco1)C(=O)CCl [Mometasone furoate] has an AC50 of 16.9 µM. With CCCC(=O)O[C@]1(C(=O)CCl)[C@@H](C)C[C@H]2[C@@H]3CCC4=CC(=O)C=C[C@]4(C)[C@@]3(F)C(=O)C[C@@]21C [Clobetasone butyrate] the AC50 was 32.9 µM. CCCCCCOc1ccccc1C(N)=O [Exalamide] showed an AC50 of 30.7 µM. Compound NNc1nnc(Cc2ccncc2)c2ccccc12 [Picodralazine] has an AC50 of 3.28 µM. O=c1oc2ccccc2c(O)c1Cc1c(O)c2ccccc2oc1=O [Dicumarol] gave an AC50 of 12.7 µM. C=CCCCCCCCCC=O [Undec-10-enal] gave an AC50 of 75.3 µM. With CC1(CO)CN(c2ccccc2)NC1=O (stereo not shown) [4-(Hydroxymethyl)-4-methyl-1-phenylpyrazolidin-3-one] the AC50 was 82.6 µM. For CCCCCc1ccc(N)cc1 [4-Pentylaniline], the AC50 was 47.1 µM. CCC(=O)/C=C/c1ccc(OC)cc1 [1-(4-Methoxyphenyl)-1-pentene-3-one] was tested, and the AC50 was 79.8 µM. Compound Oc1ccccc1Cc1ccccc1O [2,2'-Bisphenol F] has an AC50 greater than 90 µM. Compound CC(=O)Nc1ccn(C2COC(COC(=O)c3ccccc3)O2)c(=O)n1 (stereo not shown) [{4-[4-(Acetylamino)-2-oxopyrimidin-1(2H)-yl]-1,3-dioxolan-2-yl}methyl benzoate] has an AC50 of 11.4 µM. O=C(/C=C/c1ccccc1)OCc1ccccc1 [Benzyl cinnamate] showed an AC50 greater than 50 µM. Cc1ccccc1CO[C@@H]1C[C@@]2(C(C)C)CC[C@]1(C)O2 (racemic) [Cinmethylin] was tested, and the AC50 was 38.4 µM. OC(CN1CCC(Cc2ccc(F)cc2)CC1)c1ccc(Cl)cc1 (stereo not shown) [Eliprodil] was tested, and the AC50 was 19.5 µM. Work on Cc1nc2ccccc2n1Cc1ccc(Cl)cc1 [Chlormidazole] yielded an AC50 of 5.9 µM. In the case of O=C1OC(OC(=O)c2cccnc2Nc2cccc(C(F)(F)F)c2)c2ccccc21 (stereo not shown) [Talniflumate], the AC50 is reported as 9.92 µM. Work on O=C(CCCCCCCCC#CI)Oc1ccccc1 [Phenyl 11-iodo-10-undecynoate] yielded an AC50 of 21.5 µM. For CC(C)(C)c1ccc2c(S(=O)(=O)O)c(C(C)(C)C)ccc2c1 [Sodium dibunate], the AC50 was greater than 50 µM. Compound C[C@]12CC[C@@H]3c4ccc(O)cc4CC[C@H]3[C@@H]1C[C@@H](O)[C@@H]2O [Estriol] has an AC50 greater than 50 µM. Compound CCCCNc1ccc(C(=O)OCCN(CC)CC)cc1 [Depolipon] has an AC50 of 21 µM. N#Cc1cc(Br)c(O)c(Br)c1 [Bromoxynil] was tested, and the AC50 was 69.3 µM. Compound CCCc1nc2c(C)cc(-c3nc4ccccc4n3C)cc2n1Cc1ccc(-c2ccccc2C(=O)O)cc1 [Telmisartan] has an AC50 of 31.6 µM. For CCCc1c(OCCCOc2ccc(OCC(=O)O)cc2)ccc(C(C)=O)c1O [4-[3-(4-Acetyl-3-hydroxy-2-propylphenoxy)propoxy]phenoxy-acetic acid], the AC50 was 85.9 µM. Work on c1ccc(-c2nc[nH]c2-c2ccccc2)cc1 [4,5-Diphenylimidazole] yielded an AC50 of 24.1 µM. Work on CN(CC(=O)N1CCOCC1)Cc1c(Cl)cccc1NC(=O)c1ccccc1 [Fominoben hydrochloride] yielded an AC50 greater than 50 µM. In the case of CCCCOc1cc(C(=O)OCCN(CC)CC)ccc1N [Benoxinate hydrochloride], the AC50 is reported as 11.8 µM. CC1(C)S[C@@H]2[C@H](NC(=O)[C@H](N)c3ccccc3)C(=O)N2[C@H]1C(=O)OC1OC(=O)c2ccccc21 (stereo partly shown) [Talampicillin hydrochloride] showed an AC50 greater than 20 µM. With Cc1c(COC(=O)[C@@H]2[C@H](/C=C(\Cl)C(F)(F)F)C2(C)C)cccc1-c1ccccc1 (racemic) [Bifenthrin] the AC50 was 17.5 µM.
